Data as given in PubChem BioAssay AID1159580 (chemical genetic matrix, 2015).
About 2,000 (36%) of roughly 5,500 compounds were called active. Not shown: some 18% with an inconclusive outcome. Rule as the data show it: active = normalized growth mostly below about 0.91 (no sharp cut-off); inconclusive = no clear call, values can overlap the other calls; inactive = mostly above about 0.92. Some of the results follow.

Assay: chemical genetic growth profiling, strain panel (AID 1159580);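 also: tested at 20 µM; growth read once vehicle control cultures reached saturation at 30 °C; 1 = growth at the plate median or of vehicle wells; lower values mean less growth of the strain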
Settings: S. cerevisiae deletion strains, growth OD

Measured: normalized growth

O=C(O)/C=C/C(O)c1ccc(Cl)cc1 (stereo not drawn)
inactive: locus YAL013W, strain DEP1, hits give low values 0.986 | locus YAL040C, strain CLN3, hits give low values 1.07 | locus YCL061C, strain MRC1 (second series), hits give low values 0.982 | locus YDR363W, strain ESC2, hits give low values 1.02 | locus YER002W, strain NOP16, hits give low values 1 | locus YMR263W, strain SAP30, hits give low values 0.983 | locus YMR307W, strain GAS1, hits give low values 1.03 | locus YNL153C, strain GIM3, hits give low values 0.997 | locus YNL175C, strain NOP13, hits give low values 0.997 | locus YNL197C, strain WHI3, hits give low values 0.986 | locus YNL224C, strain SQS1, hits give low values 0.98 | locus YOR083W, strain WHI5 (second series), hits give low values 0.998 | locus YPL241C, strain CIN2, hits give low values 0.985
